# From PMC6212790, “How bacterial xenogeneic silencer rok distinguishes foreign from self DNA in its resident genome”
# In all, about 33,000 sequences were measured (“e-score”: median about -0.037, highest 2% from about 0.34 on). This excerpt belongs to a sample that is enriched for the highest values.
# Biological target: T1, GST-Rok (full length) (Bacillus subtilis subsp. subtilis str. …, UniProt O34857 1-191)
# T1 sequence: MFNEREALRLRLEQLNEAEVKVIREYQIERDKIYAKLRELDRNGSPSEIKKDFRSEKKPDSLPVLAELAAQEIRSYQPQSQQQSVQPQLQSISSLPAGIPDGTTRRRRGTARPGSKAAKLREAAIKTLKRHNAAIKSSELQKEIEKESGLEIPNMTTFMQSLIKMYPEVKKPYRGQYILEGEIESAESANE
# Test: protein binding microarray; Rok is a gene silencer of Bacillus subtilis; high values mean tight binding
# Conditions: protein: recombinant; tags: GST (pTH5325, pDEST15-Magic modified); dsDNA, one strand shown
# In short: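 Each has a 25-mer constant primer and a 35-mer variable part from a de Bruijn sequence of order 10, covering every non-palindromic 8-mer at least 32 times (palindromic 16). Preference for each 8-mer is given as a rank-based, unitless enrichment score (E-score). Its range runs from 0.5 (most favored) to −0.5 (most disfavored).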
row,Sequence,binding signal
1,CGATGGAA,0.0214 E-score
2,AATTCGTA,0.263 E-score
3,GATTGTAC,0.317 E-score
4,CGAAACCA,-0.108 E-score
5,CCCAAACC,-0.181 E-score
6,AATACTTC,0.235 E-score
7,CCACTGTC,-0.188 E-score
8,CTAATCAA,0.165 E-score
9,CGTAGTAC,0.202 E-score
10,AGTACTAG,0.385 E-score
11,CCGCTAGG,-0.19 E-score
12,CATACTCC,-0.0183 E-score
13,AGGTCACT,-0.137 E-score
14,GAGCTAAC,0.0297 E-score
15,CCTTACCG,0.0725 E-score
16,ATTAAGAA,0.154 E-score
17,AAAACTCC,0.0005 E-score
18,ATTGGTAC,0.289 E-score
19,TCGTTCAA,0.0056 E-score
20,CAAACCAG,-0.185 E-score
21,ATGCAGGA,0.0987 E-score
22,ACATACTG,0.141 E-score
23,AGCGTCTA,0.0457 E-score
24,CAACTACA,0.18 E-score
25,ATAAATTA,0.347 E-score
26,GCTAGTAA,0.294 E-score

row,Sequence,binding signal
1,ACTATAGG,0.0843 E-score
2,ACATATTG,0.148 E-score
3,AGGGTGAA,-0.17 E-score
4,GAATATCA,0.18 E-score
5,ATAATCTC,0.161 E-score
6,AAAAAATA,0.314 E-score
7,GGGAAGTA,0.17 E-score
8,ACTATTGG,0.208 E-score
9,TGTAGGAA,0.0806 E-score
10,CTAGTGTC,0.0749 E-score
11,CTATAAGC,0.113 E-score
12,AATAGTTG,0.313 E-score
13,AATCAATA,0.296 E-score
14,GAAGGTTA,-0.0133 E-score
15,GTTGTATA,0.348 E-score
16,AGTAGTTG,0.388 E-score
17,TGATTCAA,-0.164 E-score
18,AGGAGTCC,-0.0508 E-score
19,GATTCTGC,-0.0394 E-score
20,TGTAGTAA,0.349 E-score
21,TAGTAGAA,0.439 E-score
22,GAAATCTC,0.209 E-score
23,AATAGATT,0.388 E-score
24,AGCTACCA,0.358 E-score
25,CGGCATGA,-0.101 E-score
26,AGTTACTG,0.207 E-score

row,Sequence,binding signal
1,ACTGTTCT,0.0222 E-score
2,AGGGAATC,0.0103 E-score
3,CCGCTGAC,-0.15 E-score
4,ATATTAAT,0.345 E-score
5,AGAAAGAT,0.0756 E-score
6,TCCTTAAA,-0.0816 E-score
7,GCTCGAAC,-0.0353 E-score
8,CCATGTAG,0.271 E-score
9,GGCTAAGA,0.000408 E-score
10,GAATGGGA,-0.15 E-score
11,TACCAAAA,0.165 E-score
12,CTTATTAC,0.299 E-score
13,ATTCGAAA,0.159 E-score
14,GGATACTA,0.211 E-score
15,TACCGGTA,0.37 E-score
16,AATAACTG,0.195 E-score
17,CAAAGTTA,0.0253 E-score
18,AACCTACG,9.3e-05 E-score
19,CGTAAATA,0.343 E-score
20,CTAAGCCA,0.0287 E-score
21,CGAATCTA,0.305 E-score
22,CGCCTTCA,0.0118 E-score
23,CATAATAG,0.243 E-score
24,GCCTACTA,0.0988 E-score
25,CTATCTTC,0.11 E-score
26,GTTAATAA,0.303 E-score

row,Sequence,binding signal
1,ATTTTACG,0.219 E-score
2,AAACTATC,0.412 E-score
3,ACCACTAG,0.0844 E-score
4,AGAAATTC,0.228 E-score
5,AACTTCAT,0.0811 E-score
6,AACTATAT,0.362 E-score
7,GAGCGAGA,-0.17 E-score
8,GTAAATAA,0.234 E-score
9,TACACATA,0.315 E-score
10,GTACCTAC,0.353 E-score
11,TCCACAAA,0.0863 E-score
12,GCTAATTA,0.325 E-score
13,ATGTCGGC,0.0255 E-score
14,TAGTTTGA,0.347 E-score
15,GATTACTA,0.2 E-score
16,TATATAAA,0.399 E-score
17,ACGCAGTA,0.125 E-score
18,TAACTACA,0.441 E-score
19,CCCATTGA,-0.11 E-score
20,TTATTAAA,0.168 E-score
21,GATAATAA,0.369 E-score
22,AGCATGTC,0.0983 E-score
23,GTACATAC,0.28 E-score
24,ATAGTAAC,0.366 E-score
25,CGGTATAA,0.28 E-score
26,CACTAGAA,0.224 E-score

row,Sequence,binding signal
1,AAATACTA,0.454 E-score
2,ATACTAGC,0.321 E-score
3,GGTAGAAA,0.472 E-score
4,ACGGTAGG,0.137 E-score
5,AGATATTG,0.196 E-score
6,GTACGATA,0.252 E-score
7,AGTGAAGA,-0.00169 E-score
8,GTAGACAA,-0.0127 E-score
9,ATATACTC,0.288 E-score
10,ATTGTACA,0.369 E-score
11,GTGGCCAC,-0.123 E-score
12,CTCTAGTA,0.119 E-score
13,ATAAATAA,0.329 E-score
14,GACCAGTA,0.0441 E-score
15,GGTATTTA,0.356 E-score
16,ATATATAC,0.396 E-score
17,CTATACAC,0.216 E-score
18,GTTAACGA,0.241 E-score
19,GGTACAAC,-0.0759 E-score
20,ATATAAAG,0.17 E-score
21,GAGAGAGA,-0.124 E-score
22,CAATAGTC,0.101 E-score
23,ATCTAGTA,0.408 E-score
24,CTATTTTC,0.344 E-score
25,AGTTACGA,0.167 E-score
26,AAGTTTTG,0.00498 E-score

row,Sequence,binding signal
1,GCAATACA,0.115 E-score
2,ATGTGCTA,0.222 E-score
3,CATACTAA,0.125 E-score
4,ATAATGTA,0.4 E-score
5,AGAATCCT,0.0705 E-score
6,CTATAGTA,0.365 E-score
7,GCGGTATA,0.347 E-score
8,AATGGTAT,0.309 E-score
9,AGGGTACG,-0.168 E-score
10,TAGCAGCA,0.0346 E-score
11,TCGAATCA,-0.0502 E-score
12,AATATAGT,0.359 E-score
13,CTTCGCCA,-0.129 E-score
14,CGGTAATC,-0.0198 E-score
15,CACTATTA,0.268 E-score
16,ACGTATAC,0.232 E-score
17,GTTAGGTA,0.191 E-score
18,ATTCTATA,0.247 E-score
19,AAGGGTTA,-0.101 E-score
20,ATGTATAC,0.347 E-score
21,AAGCAAAA,0.0376 E-score
22,GCTTAGAA,-0.0146 E-score
23,CTACTAGA,0.32 E-score
24,GAAGAGTA,0.266 E-score
25,CATCTATC,0.289 E-score
26,TAGTTACA,0.349 E-score

row,Sequence,binding signal
1,AGTTTGTA,0.391 E-score
2,GAGATTGA,0.0297 E-score
3,AATTGACT,0.16 E-score
4,CTACAACA,0.343 E-score
5,ACGAGTAG,-0.0634 E-score
6,GCTATATA,0.389 E-score
7,ATAGCTAC,0.333 E-score
8,AAATTTAG,0.163 E-score
9,ACAAATTC,0.238 E-score
10,ATGAGATA,0.346 E-score
11,CTTTTTTC,0.0367 E-score
12,ATAGAAAA,0.324 E-score
13,ACAATCTA,0.283 E-score
14,CAGTTTTC,0.0134 E-score
15,CTAATCTA,0.362 E-score
16,CCTCCAAC,-0.135 E-score
17,ATTTTTAA,-0.0198 E-score
18,CCCGTACG,-0.101 E-score
19,AATATCTG,0.268 E-score
20,AGAAACAT,0.155 E-score
